Data on seven compounds can be found in PubChem BioAssay (NCI).

Structures are written as SMILES. About 83,000 compounds went through this panel and 20% of them were active in at least one assay; those are over-represented in the sample as a whole.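 Interpretation: 100, growth as untreated; towards 0, rising growth inhibition; 0, no net growth; 0 to -100, cell death. Compounds scoring below 10 were considered active.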 Values without a mark were called inactive. Activity calls are given as the source filed them.

Test systems include HCT-15 colon; HT29 colon; SNB-75 CNS; SNB-19 CNS; U251 CNS; PC-3 prostate; SK-MEL-5 melanoma; UACC-62 melanoma; LOX IMVI melanoma; SK-MEL-28 melanoma; SK-MEL-2 melanoma; EKVX NSCLC; SN12C renal; UO-31 renal; TK-10 renal; ACHN renal; CAKI-1 renal; A498 renal; CCRF-CEM leukemia; MOLT-4 leukemia.
Common to all, as to test: NCI-60 one-dose screen, 48 h (100 = growth as untreated, 0 = no growth, -100 = all killed)
Holding throughout (conditions): 10 µM

`[2H]C([2H])([2H])Oc1ccc2ncc(C#Cc3cncc(C(=O)Nc4ccc(CN5CCN(C)CC5)c(C(F)(F)F)c4)c3)n2n1`: the growth is -87.7% (active) in the assay with HCT-15 colon; -52.8% (active) in the assay with HT29 colon; -66.4% (active) in the assay on SNB-75 CNS; -57.9% (active) with SNB-19 CNS; -31.4% (active) in the assay on U251 CNS; -61.6% (active) in the assay with PC-3 prostate. For the same compound, the growth was -96.1% (active) in the assay with SK-MEL-5 melanoma; -77.5% (active) in the assay with UACC-62 melanoma; -68.4% (active) with LOX IMVI melanoma; -83.8% (active) with SK-MEL-28 melanoma; -92.7% (active) in the assay with SK-MEL-2 melanoma; -60% (active) in the assay on EKVX NSCLC. For the same compound, the growth in the assay with SN12C renal was -78.2% (active); with UO-31 renal, -85.2% (active); with TK-10 renal, -53.4% (active); in the assay with ACHN renal, -88.9% (active); with CAKI-1 renal it was -78.7% (active); in the assay on A498 renal, -50.6% (active). Also, the growth was 0.607% (active) in the assay with CCRF-CEM leukemia and -13.6% (active) in the assay with MOLT-4 leukemia.
In the case of `Cn1cc(/C=N/Nc2ccnc3cc(Cl)ccc23)c2ccccc21`, the growth in the assay on HCT-15 colon is -92.2% (active); with HT29 colon it was -40.1% (active); with SNB-75 CNS, -85.8% (active); with SNB-19 CNS, -79.8% (active); with U251 CNS it was -49.8% (active); in the assay with PC-3 prostate it was -51.5% (active). In addition, the growth in the assay with SK-MEL-5 melanoma was -98.2% (active); in the assay with UACC-62 melanoma, -66.1% (active); with LOX IMVI melanoma, -83.7% (active); in the assay with SK-MEL-28 melanoma, -89.6% (active); in the assay with SK-MEL-2 melanoma, -72.3% (active); in the assay on EKVX NSCLC, -85.1% (active). Further, the growth in the assay with SN12C renal is -59.4% (active); in the assay on UO-31 renal, -90.1% (active); in the assay with TK-10 renal, -72.1% (active); in the assay with ACHN renal, -92.7% (active); in the assay with CAKI-1 renal, -85.3% (active); in the assay on A498 renal, -80.2% (active). The growth was -35.6% (active) with CCRF-CEM leukemia and -32.1% (active) in the assay on MOLT-4 leukemia.
As for `Nc1n[nH]c2cccc(C#Cc3cccc(NC(=O)Nc4cc(C(F)(F)F)cc(C(F)(F)F)c4)c3)c12`, the growth in the assay with HCT-15 colon is -81.8% (active); in the assay with HT29 colon it was -49.7% (active); in the assay on SNB-75 CNS, -0.721% (active); with SNB-19 CNS it was -19.7% (active); with U251 CNS it was -78.5% (active); with PC-3 prostate, -4.77% (active). In addition, the growth in the assay on SK-MEL-5 melanoma is -100% (active); in the assay with UACC-62 melanoma, -90.9% (active); in the assay with LOX IMVI melanoma, -100% (active); with SK-MEL-28 melanoma, -88.5% (active); in the assay with SK-MEL-2 melanoma it was -96.8% (active); in the assay on EKVX NSCLC, -30.3% (active). In addition, the growth was -85.9% (active) in the assay on SN12C renal; -52.5% (active) with UO-31 renal; -3.32% (active) in the assay on TK-10 renal; -25.4% (active) in the assay on ACHN renal; -15.6% (active) with CAKI-1 renal; -17.4% (active) in the assay with A498 renal. Besides, the growth in the assay on CCRF-CEM leukemia was -1.88% (active); in the assay on MOLT-4 leukemia, -1.46% (active).
As for `COc1cccc2nc(Nc3ccc(F)c(NC(=O)c4ccc(CN5CCN(C)CC5)c(C(F)(F)F)c4)c3)ccc12`, the growth with HCT-15 colon was -83% (active); in the assay with HT29 colon it was -30.2% (active); in the assay with SNB-75 CNS, -3.82% (active); in the assay with SNB-19 CNS, -49.2% (active); with U251 CNS, -42.7% (active); with PC-3 prostate it was -8.36% (active). Further, the growth with SK-MEL-5 melanoma is -94.9% (active); in the assay on UACC-62 melanoma, -82.1% (active); in the assay with LOX IMVI melanoma, -100% (active); with SK-MEL-28 melanoma it was -84% (active); in the assay with SK-MEL-2 melanoma it was 14.6%; with EKVX NSCLC it was 13%. Also, the growth is 26.8% in the assay with SN12C renal; 5.08% (active) in the assay with UO-31 renal; 50.3% in the assay with TK-10 renal; 0.664% (active) in the assay with ACHN renal; -2.36% (active) with CAKI-1 renal; 77% with A498 renal. The growth in the assay with CCRF-CEM leukemia was -3% (active); with MOLT-4 leukemia, -16.5% (active).
Regarding `O=c1[nH]c2ccccc2cc1CSc1ccc(Nc2nccc(-c3ccc4c(c3)OCO4)n2)cc1`, the growth in the assay with HCT-15 colon is 84.1%; in the assay on HT29 colon, 74.3%; in the assay on SNB-75 CNS it was 105%; with SNB-19 CNS it was 88.7%; in the assay with U251 CNS, 75.8%; with PC-3 prostate, 88.9%. The growth in the assay with SK-MEL-5 melanoma is 94.5%; in the assay on UACC-62 melanoma, 96.2%; with LOX IMVI melanoma it was 58.7%; in the assay on SK-MEL-28 melanoma, 105%; in the assay with SK-MEL-2 melanoma, 108%; in the assay on EKVX NSCLC, 94.2%. Also, the growth in the assay with SN12C renal was 96%; with UO-31 renal, 95.6%; with TK-10 renal it was 89.4%; in the assay with ACHN renal, 94.7%; in the assay with CAKI-1 renal, 98%; with A498 renal, 121%. In addition, the growth was 98.4% in the assay with CCRF-CEM leukemia and 102% with MOLT-4 leukemia.
For the compound `O=C(c1ccccc1)n1ccc(-c2cc3cc(Br)ccc3oc2=O)n1`, the growth in the assay on HCT-15 colon is 22.8%; in the assay with HT29 colon, 63.5%; in the assay with SNB-75 CNS it was 66.1%; in the assay on SNB-19 CNS it was 34.5%; in the assay with U251 CNS, 27.8%; in the assay with PC-3 prostate, 28.2%. Besides, the growth was 10.6% in the assay with SK-MEL-5 melanoma; -21.1% (active) in the assay with UACC-62 melanoma; 2.5% (active) with LOX IMVI melanoma; 24.4% with SK-MEL-28 melanoma; 16.8% with SK-MEL-2 melanoma; -1.71% (active) in the assay with EKVX NSCLC. The growth in the assay with SN12C renal was 27.4%; in the assay with UO-31 renal, 11.7%; with TK-10 renal, 34.7%; in the assay with ACHN renal it was 8.46% (active); in the assay with CAKI-1 renal, 15.2%; in the assay on A498 renal, 117%. For the same compound, the values for the growth with CCRF-CEM leukemia and with MOLT-4 leukemia were 4.71% (active) and 14.8%, respectively.
As for `COc1ccc2[nH]cc(/C=N/Nc3ccc(Br)cn3)c2c1`, the growth in the assay with HCT-15 colon was 6.98% (active); in the assay on HT29 colon it was 23.3%; in the assay on SNB-75 CNS, 43.7%; in the assay on SNB-19 CNS it was 51.2%; in the assay on U251 CNS, 20.1%; in the assay with PC-3 prostate it was 23%. For the same compound, the growth was 21.9% in the assay on SK-MEL-5 melanoma; 51.3% in the assay with UACC-62 melanoma; 7.7% (active) in the assay on LOX IMVI melanoma; 61.5% in the assay with SK-MEL-28 melanoma; 73.5% with SK-MEL-2 melanoma; 22.9% with EKVX NSCLC. Also, the growth is 23.7% with SN12C renal; 11% in the assay with UO-31 renal; 54% with TK-10 renal; 26.7% with ACHN renal; 30.9% in the assay with CAKI-1 renal; 50.7% with A498 renal. Moreover, the growth in the assay with CCRF-CEM leukemia was 11.2%; in the assay on MOLT-4 leukemia it was 24.6%.
